Article PMC5540273 (PLoS ONE, 2017)

Test system: WEE1
Conditions: concentration: 1 μM, replicates: in singlicate; n = 1
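Note: KINOMEscan kinase panel screen.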

Row | Compound | %Inh [%]
1 | Nc1nc(N)c2nc(-c3ccccc3)[nH]c2n1 [SKF-12778] | 8
2 | COc1cc2nccc(Nc3cccc(Oc4ccccc4)c3)c2cc1OC.Cl [GW284543] | 8
3 | CCc1ccc(-c2ccc3c(c2)-c2nn(C)cc2S(=O)(=O)N3C)cc1 | 21
4 | O=C(NCc1cccs1)c1cc(C(=O)c2c(Cl)cccc2Cl)c[nH]1 [GW823670] | 2
5 | CCCC(=O)Nc1n[nH]c2ncc(-c3cccc4ccccc34)cc12 [SB-642057] | 6
6 | CCC(=O)c1c(-c2ccccc2)c2cc(Cl)ccc2c(=O)n1Cc1cc(S(C)(=O)=O)n(CC(F)F)n1 | 0
7 | Nc1ncnc2c1ncn2-c1cccc(F)c1 [SKF-97560] | 0
8 | Cc1c(Cn2c(C)nn3c(=O)cc(N4CCO[C@H](C)C4)nc23)cccc1C(F)(F)F [GSK2373690] | 5
9 | COc1cc(Nc2nccc(N3CCC(NC(=O)C4COc5ccccc5O4)C3)n2)cc(OC)c1OC (stereo not drawn) [GSK1379761] | 10
10 | Cc1ccccc1COc1cc(-n2cnc3cc(Cl)ccc32)sc1C(N)=O [GW813349] | 4
11 | Cc1ccc(-c2ccc3c(ccc4sc5c(c43)NC[C@@H](C)N=C5N(C)C)n2)cn1 | 0
12 | Fc1cccc(CSc2nnc(-c3ccc4c(c3)CCO4)o2)c1 | 0
13 | CN1C(=O)C(Nc2cc(Cl)c(O)c(Cl)c2)=C(c2ccc(Cl)cc2)C1=O [SB-404321] | 0
14 | CCC(=O)c1c(-c2ccccc2)c2cc(Cl)ccc2c(=O)n1Cc1ccc(C(=O)O)cc1 | 0
15 | COc1cc(Nc2nccc(N3CCC(NC(=O)C(C)c4ccc(Cl)cc4)C3)n2)cc(OC)c1OC (stereo not drawn) [GSK1379757] | 30
16 | C[C@@H]1CC[C@H](C(=O)NC2CCCCC2)CN1c1cc(-c2ccc3c(N)n[nH]c3c2)nc(N)n1 [GSK2291363] | 34
17 | COc1ccc(-c2coc3ccc(-c4nnc(SCc5cccc(C#N)c5)o4)cc23)cc1 | 0
18 | CCS(=O)c1ccc(-c2coc3ccc(-c4nnc(C)o4)cc23)cc1 (stereo not drawn) | 7

Row | Compound | %Inh [%]
19 | Cc1cc(Nc2nc(-c3cccc(C)n3)nc3ccccc23)ccn1 [GW872411] | 1
20 | COC(=O)c1c(-c2ccccc2)c2cc(Br)ccc2c(=O)n1Cc1ccc(S(C)(=O)=O)cc1 | 0
21 | Nc1nccc2scc(-c3ccc4c(c3)CCN4C(=O)Cc3ccccc3)c12 [GSK2576924] | 14
22 | O=C(NCCNc1ccnc(Nc2ccc(F)cc2)n1)Nc1ccc2c(c1)OCO2 [GSK1379882] | 13
23 | COC(=O)c1c(-c2ccccc2)c2cc(Br)ccc2c(=O)n1Cc1ccc(NC(=O)CCC(=O)O)cc1 | 0
24 | Nc1ncnc2c1ncn2-c1ccc(Cl)cc1 [AH2635] | 0
25 | O=C(Nc1n[nH]c2cc(-c3ccccc3F)ccc12)C1CC1 [SB-733371] | 5
26 | Nc1n[nH]c2nnc(-c3ccccc3)c(-c3ccccc3)c12 [GW554060] | 44
27 | FC(F)(F)c1ccc(-c2ncn(CCCN3CCOCC3)c2-c2ccncc2)cc1 [SB-217780] | 48
28 | COc1ccc(-n2cnc3c(N)ncnc32)cc1 [SKF-97236] | 0
29 | CCC(=O)c1c(-c2ccccc2)c2cc(Cl)ccc2c(=O)n1Cc1cc(C(=O)NC2CC2)n(C)n1 | 0
30 | CCC(=O)c1c(-c2ccccc2)c2cc(Cl)ccc2c(=O)n1Cc1cc(S(C)(=O)=O)n(CCC(C)(C)O)n1 | 0
31 | COC(=O)c1c(-c2ccccc2)c2cc(C)ccc2c(=O)n1Cc1ccccc1 | 0
32 | COc1cc(Nc2ccnc3ccc(C(F)(F)F)cc23)cc(OC)c1OC [GW577382] | 11
33 | COc1ccc(-c2cc3c(C)nc(N)nc3n([C@H]3CC[C@H](OCCO)CC3)c2=O)cn1 | 0
34 | Cc1nnc(-c2ccc3ncn(-c4ccc(S(C)=O)cc4)c3c2)o1 (stereo not drawn) | 0
35 | COc1cc2ncn(-c3cc(OCc4ccc(S(C)(=O)=O)cc4)c(C(N)=O)s3)c2cc1OC [GW869979] | 0
36 | CCC(=O)c1c(-c2ccccc2)c2cc(Cl)ccc2c(=O)n1Cc1cc(S(C)(=O)=O)n(CC(N)=O)n1 | 4
